In PubChem BioAssay (EPA / NIEHS):
Inconclusive results are not listed. Activity calls are given as the source filed them. Rule for the calls, unless noted: active = hit-call score of the fitted dose curve at least 0.9, where 1 is the maximum; inconclusive = response in the unintended direction; inactive = score below 0.9.

Tests used:
[1] = ATG_TCF_b_cat_CIS: Attagene CIS-FACTORIAL HepG2 Assay for human T-Cell-Factor with beta-catenin (TCF/b-cat) (AID 2282965; active = hit-call score of the fitted dose curve at least 0.9, where 1 is the maximum; inactive = score below 0.9); details: HepG2 TCF/beta-catenin cis-reporter transcription, actives raise or lower the signal
How it was run: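 Measured: reporter mRNA in HepG2 transiently transfected with cis-promoter reporter units, 24 h after chemical addition. Fitting was bidirectional, DMSO as negative control.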

[2] = target: X-box-binding protein 1 (Homo sapiens) (UniProt P17861); assay: ATG_Xbp1_CIS: Attagene CIS-FACTORIAL HepG2 Assay for human X-box Binding Protein 1 (XBP1) (AID 2282972; active = hit-call score of the fitted dose curve at least 0.9, where 1 is the maximum; inactive = score below 0.9); details: HepG2 XBP1 cis-element reporter, Attagene multiplex; actives raise or lower the signal
How it was run: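 Changes in reporter transcript abundance, read by RT-PCR and capillary electrophoresis, reflect endogenous transcription factor activity. Transfected HepG2 cells received compound for 24 hours; DMSO defined baseline for bidirectional analysis.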

[3] = ATG_GAL4_TRANS: Attagene TRANS-FACTORIAL HepG2 Assay for GAL4 (Internal Marker) (AID 2282976); details: HepG2 Attagene TRANS GAL4 internal marker reporter
How it was run: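 Fluorescence from capillary electrophoresis of labelled RT-PCR products quantifies reporter mRNA induction after 24 h dosing of HepG2 cells carrying transfected GAL4-UAS reporter transcription units. Vehicle DMSO serves as baseline.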

[4] = ATG_M_06_TRANS: Attagene TRANS-FACTORIAL HepG2 Assay for M06 Transcription Factor (Internal Marker) (AID 2282983); details: HepG2 Attagene TRANS M06 internal marker reporter;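 note: reporter transcript level by RT-PCR then capillary electrophoresis fluorescence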
How it was run: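 Human liver HepG2 cells bearing transiently transfected chimeric NR-GAL4 reporter units were treated with chemicals for 24 h. Total RNA was reverse-transcribed, reporter sequences amplified and labelled, then quantified by capillary electrophoresis. Activity was fitted upward relative to DMSO.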

[5] = target: Nuclear receptor subfamily 4 group A member 2 (Homo sapiens) (UniProt P43354); assay: ATG_NURR1_TRANS: Attagene TRANS-FACTORIAL HepG2 Assay for human Nuclear Receptor Related Protein 1 (NURR1) (AID 2282985); details: HepG2 Attagene TRANS reporter, mRNA readout
How it was run: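 Measures transcriptional activation by an exogenous NR-Gal4 chimera in transfected HepG2 liver cells. After 24 h, reporter RNA is reverse-transcribed, amplified and resolved by capillary electrophoresis; DMSO defines baseline.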

[6] = target: Transcriptional activator Myb (Homo sapiens) (UniProt P10242); assay: ATG_Myb_CIS: Attagene CIS-FACTORIAL HepG2 Assay for human Myeloblastosis (Myb) Proto-Oncogene Transcription Factor (AID 2282986; active = hit-call score of the fitted dose curve at least 0.9, where 1 is the maximum; inactive = score below 0.9); details: HepG2 Attagene CIS-FACTORIAL Myb reporter transcription; actives raise or lower the signal
How it was run: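 Endogenous transcription factor activity at a Myb-responsive cis element is reported in human liver HepG2 cells after 24 h chemical treatment. Reporter mRNA is detected by RT-PCR and capillary electrophoresis fluorescence, with DMSO as baseline.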

[7] = target: Nuclear receptor subfamily 1 group I member 3 (Homo sapiens) (UniProt Q14994); assay: ATG_CAR_TRANS: Attagene TRANS-FACTORIAL HepG2 Assay for human Constitutive Androstane Receptor (CAR) (AID 2282969); details: HepG2 Attagene TRANS-FACTORIAL CAR reporter;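 note: activators raise reporter mRNA above DMSO so AC50 marks induction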
How it was run: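 Signal is reporter mRNA induction relative to DMSO, measured 24 h after dosing by RT-PCR with fluorescent primer extension and capillary electrophoresis. Human HepG2 liver cells carried transiently transfected chimeric NR-Gal4/GAL4-UAS reporter constructs.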

[8] = ATG_M_19_TRANS: Attagene TRANS-FACTORIAL HepG2 Assay for M19 Transcription Factor (Internal Marker) (AID 2282974); details: HepG2 Attagene TRANS-FACTORIAL M19 internal marker reporter
How it was run: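 After transfection of HepG2 with GAL4-UAS-driven reporter constructs, cells are dosed for 24 h. Total RNA is reverse-transcribed, reporter sequences PCR-amplified and labelled, then HpaI-digested and sized by capillary electrophoresis.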

[9] = target: Oxysterols receptor LXR-alpha (Homo sapiens) (UniProt Q13133); assay: ATG_LXRa_TRANS: Attagene TRANS-FACTORIAL HepG2 Assay for human Liver X Receptor alpha (LXRa) (AID 2282980); details: HepG2 Attagene TRANS reporter, LXRa transactivation
How it was run: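 Transient HepG2 transfectants, 24 h dosing, RT-PCR/CE mRNA reporter quantitation; gain-of-signal vs DMSO.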

[10] = target: Hepatocyte nuclear factor 4-alpha (Homo sapiens) (UniProt P41235); assay: ATG_HNF4a_TRANS: Attagene TRANS-FACTORIAL HepG2 Assay for human Hepatocyte Nuclear Factor 4 alpha (HNF4a) (AID 2282982); details: HepG2 HNF4a transactivation reporter, mRNA readout
How it was run: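 Multiplexed reporter assay: transfected HepG2, 24 h exposure, total RNA → oligo(dT) RT → PCR → 6-FAM extension → HpaI digest → CE fluorescence. DMSO = negative control.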

[11] = target: Estrogen receptor (Homo sapiens) (UniProt P03372); assay: ATG_ERa_TRANS: Attagene TRANS-FACTORIAL HepG2 Assay for human Estrogen Receptor alpha (ERa) (AID 2282970); details: HepG2 Attagene TRANS ERa GAL4 reporter, mRNA
How it was run: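 Transfected HepG2 cells carrying GAL4-UAS-driven reporter units were dosed for 24 hours. Total RNA was reverse-transcribed, reporter sequences PCR-amplified, FAM-labelled, HpaI-digested and resolved by capillary electrophoresis. Increases over DMSO control defined activity.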

[12] = target: Estrogen-related receptor gamma (Homo sapiens) (UniProt P62508); assay: ATG_ERRg_TRANS: Attagene TRANS-FACTORIAL HepG2 Assay for human Estrogen-Related Receptor gamma (ERRg) (AID 2282977); details: HepG2 Attagene TRANS reporter, ERRg transactivation;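 note: hits increase reporter signal over DMSO so potencies reflect activators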
How it was run: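 Exogenous NR-Gal4 chimera activity was assessed in HepG2 cells bearing transfected GAL4-UAS reporters. After 24 h dosing, total RNA underwent RT-PCR, fluorescent primer extension and HpaI digestion before capillary electrophoresis, with gain of signal scored against DMSO.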

[13] = target: Oxysterols receptor LXR-beta (Homo sapiens) (UniProt P55055); assay: ATG_LXRb_TRANS: Attagene TRANS-FACTORIAL HepG2 Assay for human Liver X Receptor beta (LXRb) (AID 2282981); details: HepG2 Attagene TRANS GAL4-LXRb reporter, mRNA
How it was run: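 After 24 h of chemical treatment, transfected HepG2 cells yield total RNA; reporter cDNA is PCR-amplified, FAM-labelled, HpaI-cut and run on capillary electrophoresis. Signal reflects chimeric LXRb-Gal4 activity on GAL4-UAS reporters.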

[14] = ATG_M_32_TRANS: Attagene TRANS-FACTORIAL HepG2 Assay for M32 Transcription Factor (Internal Marker) (AID 2282984); details: HepG2 Attagene TRANS M32 internal marker reporter;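 note: transcript level of a background control reporter unit measured by RT-PCR and capillary electrophoresis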
How it was run: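 Cell-based TRANS-format assay in HepG2: exogenous chimeric GAL4 reporter units transiently expressed, compounds applied 24 h. Reporter mRNA detected by RT-PCR plus capillary electrophoresis; this readout is an internal background marker.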

[15] = ATG_VDRE_CIS: Attagene CIS-FACTORIAL HepG2 Assay for human Vitamin D Receptor Element (VDRE) (AID 2282968; active = hit-call score of the fitted dose curve at least 0.9, where 1 is the maximum; inactive = score below 0.9); details: HepG2 VDRE cis-reporter transcription, actives raise or lower the signal
How it was run: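 Measures endogenous factor activity through cis-element-driven reporter transcripts in transiently transfected HepG2. Cells are treated 24 h; reporter mRNA is quantified by RT-PCR and capillary electrophoresis; fitting is bidirectional.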

[16] = target: Steroid hormone receptor ERR1 (Homo sapiens) (UniProt P11474); assay: ATG_ERRa_TRANS: Attagene TRANS-FACTORIAL HepG2 Assay for human Estrogen-Related Receptor alpha (ERRa) (AID 2282971); details: HepG2 Attagene TRANS reporter, ERRa transactivation
How it was run: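 HepG2 cells were transiently transfected with multiple GAL4-UAS reporter units, then dosed with compound for 24 h. Total RNA was reverse-transcribed, reporter cDNA PCR-amplified and fluorescently labelled, and fragments resolved by capillary electrophoresis; induction was compared with DMSO.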

[17] = ATG_TGFb_CIS: Attagene CIS-FACTORIAL HepG2 Assay for human Transforming Growth Factor (TGF) (AID 2282967; active = hit-call score of the fitted dose curve at least 0.9, where 1 is the maximum; inactive = score below 0.9); details: HepG2 Attagene CIS TGFb reporter, mRNA transcription; actives raise or lower the signal
How it was run: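 Endogenous TGFB1-linked transcription factor activity read as reporter mRNA via RT-PCR and capillary electrophoresis, 24 h after dosing transiently transfected HepG2 cells. Gain or loss of signal fitted relative to DMSO.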

[18] = target: Glucocorticoid receptor (Homo sapiens) (UniProt P04150); assay: ATG_GR_TRANS: Attagene TRANS-FACTORIAL HepG2 Assay for human Glucocorticoid Receptor (GR) (AID 2282978); details: HepG2 Attagene TRANS GR reporter, mRNA transcription;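 note: activators score as hits since higher reporter transcript over DMSO is fitted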
How it was run: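 Multiplexed TRANS reporter system, HepG2; 24 h exposure; RNA → oligo(dT) RT → reporter-specific PCR → 6-FAM primer extension → HpaI cut → CE fluorescence. Gain-of-signal vs DMSO.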

[19] = target: Bile acid receptor (Homo sapiens) (UniProt Q96RI1); assay: ATG_FXR_TRANS: Attagene TRANS-FACTORIAL HepG2 Assay for Farnesoid X Receptor (FXR) (AID 2282979); details: HepG2 Attagene TRANS FXR-GAL4 reporter transcription;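 note: hits raise reporter mRNA above DMSO so AC50 marks FXR activation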
How it was run: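 Chimeric FXR-GAL4 activity in transiently transfected human HepG2 liver cells is scored as induction of reporter mRNA after 24 h of dosing. Detection uses RT-PCR with fluorescent labelling and capillary electrophoresis, with DMSO serving as baseline.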

Measured: AC50

Sequence of Estrogen-related receptor gamma (Homo sapiens) (P62508 whole entry, looked up, the tested form may be a part): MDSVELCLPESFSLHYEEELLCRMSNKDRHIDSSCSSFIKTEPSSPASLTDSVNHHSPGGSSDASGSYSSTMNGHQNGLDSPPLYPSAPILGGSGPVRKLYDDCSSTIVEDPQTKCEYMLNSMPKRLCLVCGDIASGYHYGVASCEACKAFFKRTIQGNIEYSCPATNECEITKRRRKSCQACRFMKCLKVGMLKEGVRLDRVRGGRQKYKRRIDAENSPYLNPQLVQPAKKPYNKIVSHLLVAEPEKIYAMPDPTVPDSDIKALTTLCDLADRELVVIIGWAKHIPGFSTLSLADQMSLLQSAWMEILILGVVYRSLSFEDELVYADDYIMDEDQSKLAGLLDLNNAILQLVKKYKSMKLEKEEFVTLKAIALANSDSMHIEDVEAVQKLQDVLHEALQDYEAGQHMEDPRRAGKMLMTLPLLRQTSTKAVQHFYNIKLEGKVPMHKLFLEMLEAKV
Sequence of Nuclear receptor subfamily 4 group A member 2 (Homo sapiens) (P43354 whole entry, looked up, the tested form may be a part): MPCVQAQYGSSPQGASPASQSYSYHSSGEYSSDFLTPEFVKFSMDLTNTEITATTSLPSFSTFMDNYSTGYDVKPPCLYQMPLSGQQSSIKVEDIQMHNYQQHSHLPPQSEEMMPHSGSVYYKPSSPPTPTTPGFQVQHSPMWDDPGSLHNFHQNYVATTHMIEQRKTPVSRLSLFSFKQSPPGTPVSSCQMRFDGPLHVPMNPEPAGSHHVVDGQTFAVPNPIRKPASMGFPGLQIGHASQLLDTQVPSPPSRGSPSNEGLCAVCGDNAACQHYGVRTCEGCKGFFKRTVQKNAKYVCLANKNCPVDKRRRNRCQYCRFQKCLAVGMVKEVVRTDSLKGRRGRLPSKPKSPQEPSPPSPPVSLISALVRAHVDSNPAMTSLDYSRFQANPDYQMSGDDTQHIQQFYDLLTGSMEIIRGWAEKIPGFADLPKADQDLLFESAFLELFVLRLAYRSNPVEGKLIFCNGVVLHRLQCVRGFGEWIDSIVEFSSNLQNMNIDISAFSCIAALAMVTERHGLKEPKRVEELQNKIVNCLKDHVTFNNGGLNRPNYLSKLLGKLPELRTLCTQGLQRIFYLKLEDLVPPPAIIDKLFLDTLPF
Sequence of Estrogen receptor (Homo sapiens) (P03372 whole entry, looked up, the tested form may be a part): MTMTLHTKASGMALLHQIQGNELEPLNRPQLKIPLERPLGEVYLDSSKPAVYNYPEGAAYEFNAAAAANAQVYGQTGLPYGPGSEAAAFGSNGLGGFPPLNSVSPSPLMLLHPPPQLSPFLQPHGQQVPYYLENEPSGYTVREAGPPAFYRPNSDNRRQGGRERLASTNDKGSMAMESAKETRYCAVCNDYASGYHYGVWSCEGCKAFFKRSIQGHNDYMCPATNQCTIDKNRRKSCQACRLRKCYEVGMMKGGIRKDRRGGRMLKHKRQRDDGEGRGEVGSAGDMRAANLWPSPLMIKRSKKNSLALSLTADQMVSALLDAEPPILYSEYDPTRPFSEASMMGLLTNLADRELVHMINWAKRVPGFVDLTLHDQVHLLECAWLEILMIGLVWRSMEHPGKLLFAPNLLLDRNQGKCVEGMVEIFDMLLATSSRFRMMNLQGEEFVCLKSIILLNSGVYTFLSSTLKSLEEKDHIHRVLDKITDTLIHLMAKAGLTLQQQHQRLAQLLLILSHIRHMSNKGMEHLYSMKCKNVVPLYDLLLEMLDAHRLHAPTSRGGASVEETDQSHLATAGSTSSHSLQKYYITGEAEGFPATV
Sequence of Glucocorticoid receptor (Homo sapiens) (P04150 whole entry, looked up): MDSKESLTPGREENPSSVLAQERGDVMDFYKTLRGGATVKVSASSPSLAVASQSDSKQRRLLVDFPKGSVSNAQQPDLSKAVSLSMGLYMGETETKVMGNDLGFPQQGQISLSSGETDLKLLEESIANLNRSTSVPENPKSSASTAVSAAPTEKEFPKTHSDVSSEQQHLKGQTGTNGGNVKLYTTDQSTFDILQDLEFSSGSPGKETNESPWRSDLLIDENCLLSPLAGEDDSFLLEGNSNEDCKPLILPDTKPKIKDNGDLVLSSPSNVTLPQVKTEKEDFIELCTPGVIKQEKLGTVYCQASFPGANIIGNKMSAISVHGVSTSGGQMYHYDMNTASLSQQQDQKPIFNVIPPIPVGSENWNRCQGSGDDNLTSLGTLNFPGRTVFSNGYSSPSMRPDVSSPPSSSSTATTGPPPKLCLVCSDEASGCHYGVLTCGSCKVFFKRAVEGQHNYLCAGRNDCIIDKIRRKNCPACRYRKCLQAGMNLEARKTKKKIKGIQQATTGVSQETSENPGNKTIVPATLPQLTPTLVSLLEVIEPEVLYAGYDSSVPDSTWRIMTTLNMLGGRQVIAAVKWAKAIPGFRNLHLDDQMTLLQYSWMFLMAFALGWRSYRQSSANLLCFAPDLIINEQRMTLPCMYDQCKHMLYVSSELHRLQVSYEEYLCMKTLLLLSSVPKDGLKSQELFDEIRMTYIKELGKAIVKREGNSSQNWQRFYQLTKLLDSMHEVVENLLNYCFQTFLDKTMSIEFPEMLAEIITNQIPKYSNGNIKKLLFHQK
Sequence of Oxysterols receptor LXR-beta (Homo sapiens) (P55055 whole entry, looked up, the tested form may be a part): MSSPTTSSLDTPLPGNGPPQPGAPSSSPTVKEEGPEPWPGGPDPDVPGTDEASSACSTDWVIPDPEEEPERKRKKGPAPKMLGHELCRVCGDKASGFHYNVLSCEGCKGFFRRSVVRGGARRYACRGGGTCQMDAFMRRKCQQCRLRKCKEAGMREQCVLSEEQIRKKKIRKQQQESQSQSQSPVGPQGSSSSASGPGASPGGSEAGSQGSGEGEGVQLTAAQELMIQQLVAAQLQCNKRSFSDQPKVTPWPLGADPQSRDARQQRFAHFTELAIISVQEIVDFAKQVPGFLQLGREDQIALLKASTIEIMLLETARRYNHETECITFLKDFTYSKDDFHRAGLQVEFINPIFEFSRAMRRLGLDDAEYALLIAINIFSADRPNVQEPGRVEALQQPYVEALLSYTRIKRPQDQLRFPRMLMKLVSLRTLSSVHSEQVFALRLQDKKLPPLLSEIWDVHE
Sequence of Oxysterols receptor LXR-alpha (Homo sapiens) (Q13133 whole entry, looked up): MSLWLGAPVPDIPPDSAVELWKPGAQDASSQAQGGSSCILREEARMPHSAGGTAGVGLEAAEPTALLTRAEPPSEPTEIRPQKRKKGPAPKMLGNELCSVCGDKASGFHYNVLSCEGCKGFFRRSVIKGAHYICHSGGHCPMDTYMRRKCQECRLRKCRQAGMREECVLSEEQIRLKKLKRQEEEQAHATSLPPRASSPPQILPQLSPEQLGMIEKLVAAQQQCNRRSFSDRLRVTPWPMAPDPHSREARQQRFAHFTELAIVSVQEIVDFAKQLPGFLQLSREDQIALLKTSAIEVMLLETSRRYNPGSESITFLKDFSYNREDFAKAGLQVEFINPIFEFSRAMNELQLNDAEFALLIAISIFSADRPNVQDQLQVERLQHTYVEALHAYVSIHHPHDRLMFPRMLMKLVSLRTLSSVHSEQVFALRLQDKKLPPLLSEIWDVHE
Sequence of Hepatocyte nuclear factor 4-alpha (Homo sapiens) (P41235 whole entry, looked up): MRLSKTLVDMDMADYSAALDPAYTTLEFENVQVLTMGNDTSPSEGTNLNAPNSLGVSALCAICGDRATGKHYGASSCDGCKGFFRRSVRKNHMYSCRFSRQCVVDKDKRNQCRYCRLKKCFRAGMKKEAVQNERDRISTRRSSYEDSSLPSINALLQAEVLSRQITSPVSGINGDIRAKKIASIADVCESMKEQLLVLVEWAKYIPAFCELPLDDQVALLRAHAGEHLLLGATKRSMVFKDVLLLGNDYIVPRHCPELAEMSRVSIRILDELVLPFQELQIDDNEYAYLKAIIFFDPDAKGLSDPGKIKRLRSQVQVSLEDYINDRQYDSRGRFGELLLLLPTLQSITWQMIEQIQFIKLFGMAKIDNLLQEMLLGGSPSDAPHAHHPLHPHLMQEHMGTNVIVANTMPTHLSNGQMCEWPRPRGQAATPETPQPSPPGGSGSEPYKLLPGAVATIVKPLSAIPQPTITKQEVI
Sequence of Bile acid receptor (Homo sapiens) (Q96RI1 whole entry, looked up, the tested form may be a part): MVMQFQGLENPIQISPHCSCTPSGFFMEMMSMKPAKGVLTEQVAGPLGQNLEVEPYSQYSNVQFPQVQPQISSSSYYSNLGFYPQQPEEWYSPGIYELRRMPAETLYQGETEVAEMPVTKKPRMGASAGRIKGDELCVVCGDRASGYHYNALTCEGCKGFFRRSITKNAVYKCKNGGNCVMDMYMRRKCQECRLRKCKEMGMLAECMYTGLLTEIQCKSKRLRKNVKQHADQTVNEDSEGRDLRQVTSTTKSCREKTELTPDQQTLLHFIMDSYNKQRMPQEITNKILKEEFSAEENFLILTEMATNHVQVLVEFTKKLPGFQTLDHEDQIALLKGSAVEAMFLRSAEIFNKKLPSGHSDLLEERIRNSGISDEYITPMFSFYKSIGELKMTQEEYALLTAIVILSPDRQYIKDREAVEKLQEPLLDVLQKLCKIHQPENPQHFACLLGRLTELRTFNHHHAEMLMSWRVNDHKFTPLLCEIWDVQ
Sequence of Transcriptional activator Myb (Homo sapiens) (P10242 whole entry, looked up): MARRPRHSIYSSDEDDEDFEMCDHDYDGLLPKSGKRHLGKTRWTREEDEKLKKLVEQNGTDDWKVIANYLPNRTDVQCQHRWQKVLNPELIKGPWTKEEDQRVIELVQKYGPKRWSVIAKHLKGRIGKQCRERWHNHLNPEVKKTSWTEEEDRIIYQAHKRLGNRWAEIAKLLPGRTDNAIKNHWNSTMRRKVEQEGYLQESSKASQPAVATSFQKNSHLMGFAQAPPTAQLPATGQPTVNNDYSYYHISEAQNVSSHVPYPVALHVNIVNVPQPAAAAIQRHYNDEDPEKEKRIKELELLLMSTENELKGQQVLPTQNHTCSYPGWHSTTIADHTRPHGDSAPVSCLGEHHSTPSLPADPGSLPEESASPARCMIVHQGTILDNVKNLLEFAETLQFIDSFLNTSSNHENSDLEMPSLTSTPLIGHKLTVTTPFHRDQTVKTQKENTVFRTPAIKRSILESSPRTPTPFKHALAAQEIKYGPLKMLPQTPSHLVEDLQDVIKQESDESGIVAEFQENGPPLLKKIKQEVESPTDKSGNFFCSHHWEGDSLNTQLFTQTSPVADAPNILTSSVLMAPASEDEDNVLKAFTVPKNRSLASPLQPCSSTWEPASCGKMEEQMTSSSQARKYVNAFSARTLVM

CC=Cc1ccc(O)c(OC)c1
inactive: [1] | [2] | [3] | [4] | [5] | [6]

O=C(OCCCCCOC(=O)c1ccccc1)c1ccccc1
inactive: [1] | [7] | [2] | [8] | [3] | [9] | [10] | [5] | [6]

CCCCCCCCCCCCCCCC
inactive: [1] | [11] | [2] | [12] | [9] | [13] | [10] | [4] | [14] | [6]

COc1cc(/C=C/C(=O)CC(=O)/C=C/c2ccc(O)c(OC)c2)ccc1O
active: [1] 27.4 µM | [15] 33.4 µM | [2] 33.4 µM
not listed: [3] | [7] | [17] | [18] | [19]
inactive: all other assays above

Nc1nc(N)c2nc(CNc3ccc(C(=O)N[C@@H](CCC(=O)O)C(=O)O)cc3)cnc2n1
active: [1] 116 µM
not listed: [3] | [7] | [8] | [9] | [14] | [16]
inactive: all other assays above

O=[N+]([O-])C(CO)(CO)CO
inactive: [1] | [15] | [16] | [2] | [8] | [3] | [9] | [14] | [6]

CC1=C(/C=C/C(C)=C/C=C/C(C)=C/CO)C(C)(C)CCC1
active: [1] 25.9 µM | [15] 1.85 µM | [5] 2.86 µM
inactive: [2] | [3] | [13] | [4] | [14] | [6]

Cc1c(C(=O)O)c(O)cc2c1C(=O)c1c(O)c([C@@H]3O[C@H](CO)[C@@H](O)[C@H](O)[C@H]3O)c(O)c(O)c1C2=O
not listed: [3] | [4] | [7] | [9] | [11] | [12] | [13] | [16]
inactive: all other assays above

Cc1cc(NC(=O)C(=O)O)cc(C)c1Oc1ccc(O)c2c1CCC2
not listed: [8] | [9] | [11] | [16] | [17]
inactive: all other assays above

Cc1ccc(N(C)C)cc1
inactive: [1] | [17] | [15] | [11] | [2] | [18] | [10] | [4] | [14] | [6]

Cc1ccc2ncccc2c1
inactive: [1] | [2] | [8] | [12] | [18] | [4] | [6]

C=CCc1ccc(O)c(OC)c1
active: [1] 176 µM
inactive: [2] | [8] | [12] | [6]
